Assay results reported in PubChem BioAssay (NCATS).
Values joined by “and” are separate entries in the source; they are usually repeats but may differ in a detail not shown here. Equal values may be shown once. Records with an inconclusive call do not appear. Active and inactive are the calls of the source. Unless noted, calls follow the shape of the dose curve; as a rule, active = well fitted curve in the direction sought with a large enough effect; inconclusive = small, poorly fitted or top-dose-only effect, or another doubt; inactive = no such curve, though single readings can be large; an effect the other way counts as inactive or inconclusive.

How the values were obtained:
[1] = target: Lysosomal acid glucosylceramidase (Homo sapiens) (UniProt P04062); assay: Glucocerebrosidase-p2 (AID 348; in the data active = potency below about 10 µM; also: potency is read from the fitted curve at half-maximal effect); conditions: purified GBA, blue fluorogenic substrate, 40 min
Chain of Lysosomal acid glucosylceramidase (Homo sapiens) (P04062 whole entry, looked up): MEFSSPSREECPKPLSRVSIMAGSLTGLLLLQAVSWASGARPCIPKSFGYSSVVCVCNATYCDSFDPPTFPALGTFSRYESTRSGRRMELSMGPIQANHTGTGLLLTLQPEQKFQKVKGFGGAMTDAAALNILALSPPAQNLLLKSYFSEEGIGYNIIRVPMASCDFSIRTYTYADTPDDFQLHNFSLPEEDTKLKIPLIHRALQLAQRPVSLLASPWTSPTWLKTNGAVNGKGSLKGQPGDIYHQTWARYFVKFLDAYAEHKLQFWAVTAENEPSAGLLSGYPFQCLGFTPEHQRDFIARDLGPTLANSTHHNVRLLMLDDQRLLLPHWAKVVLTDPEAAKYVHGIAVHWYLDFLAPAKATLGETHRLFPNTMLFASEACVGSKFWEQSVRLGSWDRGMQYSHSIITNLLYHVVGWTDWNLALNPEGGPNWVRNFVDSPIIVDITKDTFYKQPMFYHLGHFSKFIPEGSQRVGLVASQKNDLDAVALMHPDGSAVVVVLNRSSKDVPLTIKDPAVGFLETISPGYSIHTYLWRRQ
Procedure, shortened: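 Normal human glucocerebrosidase (0.2 nM) with blue fluorogenic substrate (80 uM final) in citrate/phosphate pH 5.9 with 10mM sodium taurocholate, 0.01% tween-20; 40 min RT, NaOH/glycine stop; fluorescence Ex 365/Em 440; AC50 from a titration from 0.6 nM upwards.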

[2] = AP1 Signaling Pathway (AID 357; active = well fitted curve in either direction with a large enough effect, not every such curve was filed as active;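 also: ME-180 reporter cells stimulated with EGF at its EC50 level; % is scaled to controls: 0 for no effect and ±100 for the full control effect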); conditions: ME-180 AP-1-bla reporter, EGF-induced, beta-lactamase ratio, 5 h; at 7.69 µM (top of the series) unless noted
Procedure, shortened: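 In this screen, ME-180 cells in Opti-MEM with 0.5% dialyzed FBS received EC50 EGF and compound titrations for 5 h. AP-1 reporter beta-lactamase was detected via CCF4 ratio, giving AC50 for positive and negative modulators.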

[3] = target: Cytochrome P450 1A2 (Homo sapiens) (UniProt P05177); assay: p450-cyp1a2 (AID 410; calls by dose curve; also: potency is read from the fitted curve at half-maximal effect); conditions: recombinant CYP1A2, luciferin-ME demethylation, luminescence; series mostly up to 57 µM
Procedure, shortened: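 Luminescent demethylation readout: Luciferin-ME (100uM, equal to Km) turned over by 20nM CYP1A2 for 60 min at room temperature after NADPH regeneration addition, following 10 min compound preincubation. Normalization used 57 uM furafylline as full inhibition.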

[4] = Stat Signaling Pathway (AID 446; active = well fitted curve in either direction with a large enough effect, not every such curve was filed as active;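 also: ME-180 cervical cancer cells given 40 pM IL-6 alongside compound; SIE-controlled beta-lactamase reporter measured as 460/530 nm FRET emission ratio; % is scaled to controls: 0 for no effect and ±100 for the full control effect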); conditions: ME-180 (cervical carcinoma) SIE beta-lactamase reporter, IL-6 stimulated, 5 h; at 7.69 µM (top of the series) unless noted
Procedure, shortened: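 Normalization used AC90 stimulation (300 pM IL-6) and AC90 inhibition (125 nM pan-JAK inhibitor at 40 pM IL-6). The underlying signal is SIE-driven beta-lactamase in ME-180 cells after 5 h IL-6 exposure with compound.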

[5] = target: Glucocorticoid receptor (Homo sapiens) (UniProt P04150); assay: GR-EFC Redistribution (AID 451; calls by dose curve; also: potency is read from the fitted curve at half-maximal effect); conditions: CHO-K1 GR-EFC translocation, beta-gal luminescence, 2 h
Chain of Glucocorticoid receptor (Homo sapiens) (P04150 whole entry, looked up, the tested form may be a part): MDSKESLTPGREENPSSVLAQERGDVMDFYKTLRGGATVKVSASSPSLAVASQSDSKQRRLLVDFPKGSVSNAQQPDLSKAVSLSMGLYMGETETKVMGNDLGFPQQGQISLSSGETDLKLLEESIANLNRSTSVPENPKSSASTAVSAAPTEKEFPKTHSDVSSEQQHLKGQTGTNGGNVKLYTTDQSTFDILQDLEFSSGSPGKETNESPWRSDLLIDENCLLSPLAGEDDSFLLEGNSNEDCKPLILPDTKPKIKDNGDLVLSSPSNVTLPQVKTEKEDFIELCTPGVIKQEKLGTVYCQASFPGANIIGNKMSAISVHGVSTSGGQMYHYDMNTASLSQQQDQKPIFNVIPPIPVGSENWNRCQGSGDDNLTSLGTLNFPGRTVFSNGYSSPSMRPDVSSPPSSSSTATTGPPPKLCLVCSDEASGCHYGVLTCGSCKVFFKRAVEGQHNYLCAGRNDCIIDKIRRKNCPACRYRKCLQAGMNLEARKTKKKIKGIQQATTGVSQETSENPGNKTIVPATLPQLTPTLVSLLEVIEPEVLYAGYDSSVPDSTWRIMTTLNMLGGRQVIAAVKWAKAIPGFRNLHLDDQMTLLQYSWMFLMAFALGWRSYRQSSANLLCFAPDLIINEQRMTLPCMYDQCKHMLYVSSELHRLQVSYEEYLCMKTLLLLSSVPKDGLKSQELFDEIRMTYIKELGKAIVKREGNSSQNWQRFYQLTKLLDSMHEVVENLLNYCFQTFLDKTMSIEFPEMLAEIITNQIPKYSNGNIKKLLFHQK
Procedure, shortened: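 CHO-K1 cells stably expressing nuclear-localized β-gal enzyme acceptor and GR fused C-terminally to the enzyme donor fragment; ligand-driven nuclear translocation restores β-gal by complementation. Compounds titrated up to 46 uM final, 2 h at 37 °C; luminescence read.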

[6] = target: Mitogen-activated protein kinase 10 (Mus musculus) (UniProt Q61831); assay: JNK3 AlphaScreen Assay (AID 530; active = well fitted curve in either direction with a large enough effect, not every such curve was filed as active;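 also: kinase came from lysate of stimulated human HepG2 cells; signal reports phosphorylation of biotinylated GST-cJun 1-79 at Ser73 with 10 µM ATP; % is scaled to controls: 0 for no effect and ±100 for the full control effect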); conditions: JNK3 lysate, c-Jun phosphorylation; series mostly up to 57.1 µM
Procedure, shortened: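 Phosphorylation of biotinylated GST-cJun(1-79) at Ser73 is measured by AlphaScreen proximity luminescence. Enzyme is JNK3 in HepG2 lysates activated with interleukin-1beta and tumor necrosis factor alpha; ATP is 10 uM final.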

[7] = Primary qHTS for small molecule stabilizers of the endoplasmic reticulum resident proteome: Secreted ER Calcium Modulated Protein (SERCaMP) assay (AID 1508630); conditions: SH-SY5Y GLuc-SERCaMP (Gaussia luciferase released on ER calcium loss) secretion, thapsigargin, luminescence; series mostly up to 38.4 µM; also: % is scaled to controls: 0 for no effect and ±100 for the full control effect
Procedure, shortened: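 The SH-SY5Y reporter protocol was run at 3 concentrations up to 38.3 uM (primary) or 11 concentrations (follow-up): 16 h compound, 100 nM thapsigargin for 4 h, then extracellular luciferase luminescence.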

[8] = target: Rap guanine nucleotide exchange factor 4 (Homo sapiens) (UniProt Q8WZA2); assay: Confirmatory qHTS for agonist of cAMP-regulated guanine nucleotide exchange factor 4 (EPAC2) (AID 1645884); conditions: EPAC2 GEF activity, Rap1B-BODIPY-GDP fluorescence; series mostly up to 154 µM;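 also: nucleotide exchange releases bodipy-GDP from Rap1 and this lowers its fluorescence; nearly all actives have a fitted effect of over 65% in size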; also: potency is read from the fitted curve at half-maximal effect
Chain of Rap guanine nucleotide exchange factor 4 (Homo sapiens) (Q8WZA2 whole entry, looked up): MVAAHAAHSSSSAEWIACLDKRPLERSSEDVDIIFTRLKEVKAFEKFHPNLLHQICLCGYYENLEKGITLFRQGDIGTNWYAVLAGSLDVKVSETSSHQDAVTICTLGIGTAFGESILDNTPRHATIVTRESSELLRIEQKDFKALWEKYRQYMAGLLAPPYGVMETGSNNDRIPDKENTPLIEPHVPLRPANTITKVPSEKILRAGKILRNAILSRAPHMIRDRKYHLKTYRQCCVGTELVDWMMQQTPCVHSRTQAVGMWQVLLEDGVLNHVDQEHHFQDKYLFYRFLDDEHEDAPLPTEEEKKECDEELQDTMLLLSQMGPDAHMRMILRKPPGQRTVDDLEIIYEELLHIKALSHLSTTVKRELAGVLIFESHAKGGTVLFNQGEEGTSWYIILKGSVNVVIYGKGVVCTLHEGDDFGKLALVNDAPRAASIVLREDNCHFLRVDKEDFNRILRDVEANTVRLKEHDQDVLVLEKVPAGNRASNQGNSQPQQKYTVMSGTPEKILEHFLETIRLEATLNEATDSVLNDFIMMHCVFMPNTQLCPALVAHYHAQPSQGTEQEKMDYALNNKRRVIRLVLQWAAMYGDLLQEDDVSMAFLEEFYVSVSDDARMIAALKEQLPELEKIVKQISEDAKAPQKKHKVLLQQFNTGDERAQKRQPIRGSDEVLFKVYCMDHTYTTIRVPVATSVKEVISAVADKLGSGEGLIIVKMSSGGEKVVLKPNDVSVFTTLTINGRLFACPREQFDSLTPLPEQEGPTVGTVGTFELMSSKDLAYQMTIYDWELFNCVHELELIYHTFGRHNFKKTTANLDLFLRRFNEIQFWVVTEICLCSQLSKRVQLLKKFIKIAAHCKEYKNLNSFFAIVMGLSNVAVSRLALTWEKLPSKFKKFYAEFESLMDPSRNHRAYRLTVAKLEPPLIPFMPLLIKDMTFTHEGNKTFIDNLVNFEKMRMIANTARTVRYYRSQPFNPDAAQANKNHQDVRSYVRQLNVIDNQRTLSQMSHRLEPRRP

[9] = target: Rap guanine nucleotide exchange factor 4 (Homo sapiens) (UniProt Q8WZA2); assay: Confirmatory qHTS for antagonist of cAMP-regulated guanine nucleotide exchange factor 4 (EPAC2) (AID 1645885); conditions: EPAC2 Rap1B-BODIPY-GDP exchange fluorescence, biochemical; series mostly up to 114 µM; also: nearly all actives have a fitted effect of over 25% in size; also: potency is read from the fitted curve at half-maximal effect
[10] = NFAT Signaling Pathway (AID 444; active = well fitted curve in either direction with a large enough effect, not every such curve was filed as active); conditions: Jurkat NFAT-bla M1, carbachol, beta-lactamase ratio, 5 h; at 7.69 µM (top of the series) unless noted
Procedure, shortened: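 Jurkat cells carrying an NFAT-driven β-lactamase reporter and co-transfected muscarinic M1 receptor were treated with compound plus carbachol (1 uM final, an EC50 level) for 5 h at 37 °C. CCF4 loading followed for 1 h at RT; 460/530 nm ratio gave %activity.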

[11] = target: Glucocorticoid receptor (Homo sapiens) (UniProt P04150); assay: GR-GFP Redistribution (AID 450;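 active = compounds whose dose series gives a full or clear partial fitted curve of increased nuclear translocation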; also: potency is read from the fitted curve at half-maximal effect); conditions: U2OS GR-GFP nuclear translocation, laser cytometry, 2 h
[12] = target: Dual specificity protein kinase CLK4 (Homo sapiens) (UniProt Q9HAZ1); assay: qHTS Assay for Inhibitors of CDC-like Kinase 4 (Kinase-Glo Assay) (AID 1770); conditions: recombinant Clk4, Kinase-Glo ATP depletion luminescence; series mostly up to 66.7 µM; also: nearly all actives have a fitted effect of over 65% in size; also: potency is read from the fitted curve at half-maximal effect
Chain of Dual specificity protein kinase CLK4 (Homo sapiens) (Q9HAZ1 whole entry, looked up): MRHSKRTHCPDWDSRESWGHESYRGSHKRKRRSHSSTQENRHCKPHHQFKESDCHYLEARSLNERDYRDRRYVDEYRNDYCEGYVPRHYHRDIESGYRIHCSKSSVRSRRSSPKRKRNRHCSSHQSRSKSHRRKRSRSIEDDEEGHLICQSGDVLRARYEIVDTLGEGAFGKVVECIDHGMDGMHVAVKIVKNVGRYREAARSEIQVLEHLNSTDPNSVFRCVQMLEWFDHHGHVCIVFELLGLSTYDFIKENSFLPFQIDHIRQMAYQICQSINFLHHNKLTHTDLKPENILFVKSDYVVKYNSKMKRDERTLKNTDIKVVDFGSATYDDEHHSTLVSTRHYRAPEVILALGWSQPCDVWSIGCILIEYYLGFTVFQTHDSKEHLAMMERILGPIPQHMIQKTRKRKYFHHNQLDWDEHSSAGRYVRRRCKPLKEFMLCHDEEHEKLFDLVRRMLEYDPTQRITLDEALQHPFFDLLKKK
Procedure, shortened: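 Recombinant human Clk4 (25 nM) phosphorylated RS repeat peptide (100 uM) with 1 uM ATP in Tris pH 7.5/MgCl2/EGTA/DTT/Triton buffer for 4.5 h at room temperature. Residual ATP was quantified by Kinase-Glo luciferase luminescence.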

[13] = target: Dual specificity protein kinase CLK4 (Homo sapiens) (UniProt Q9HAZ1); assay: qHTS Assay for Inhibitors of CDC-like Kinase 4 (ADP-FP Assay) (AID 1795); conditions: Transcreener ADP fluorescence polarization; series mostly up to 50 µM; also: nearly all actives have a fitted effect of over 60% in size; also: potency is read from the fitted curve at half-maximal effect
Procedure, shortened: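 Recombinant human Clk4 (6.25 nM) phosphorylated RS repeat peptide (100 uM) with 1 uM ATP in Tris pH 7.5/MgCl2/EGTA/DTT/Triton buffer for one hour. ADP was quantified by Transcreener competitive fluorescence polarization against an ADP calibration curve.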

[14] = target: Ubiquitin carboxyl-terminal hydrolase 1 (Homo sapiens) (UniProt O94782); assay: Inhibitors of USP1/UAF1: Pilot qHTS (AID 504865); conditions: purified USP1/UAF1, Ub-rhodamine cleavage fluorescence; series mostly up to 54.9 µM;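 also: rhodamine fluorescence freed from ubiquitin-rhodamine substrate followed over time; top concentration of the series differs between compounds; % is scaled to controls: 0 for no effect and ±100 for the full control effect; nearly all actives have a fitted effect of over 35% in size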
Chain of Ubiquitin carboxyl-terminal hydrolase 1 (Homo sapiens) (O94782 whole entry, looked up): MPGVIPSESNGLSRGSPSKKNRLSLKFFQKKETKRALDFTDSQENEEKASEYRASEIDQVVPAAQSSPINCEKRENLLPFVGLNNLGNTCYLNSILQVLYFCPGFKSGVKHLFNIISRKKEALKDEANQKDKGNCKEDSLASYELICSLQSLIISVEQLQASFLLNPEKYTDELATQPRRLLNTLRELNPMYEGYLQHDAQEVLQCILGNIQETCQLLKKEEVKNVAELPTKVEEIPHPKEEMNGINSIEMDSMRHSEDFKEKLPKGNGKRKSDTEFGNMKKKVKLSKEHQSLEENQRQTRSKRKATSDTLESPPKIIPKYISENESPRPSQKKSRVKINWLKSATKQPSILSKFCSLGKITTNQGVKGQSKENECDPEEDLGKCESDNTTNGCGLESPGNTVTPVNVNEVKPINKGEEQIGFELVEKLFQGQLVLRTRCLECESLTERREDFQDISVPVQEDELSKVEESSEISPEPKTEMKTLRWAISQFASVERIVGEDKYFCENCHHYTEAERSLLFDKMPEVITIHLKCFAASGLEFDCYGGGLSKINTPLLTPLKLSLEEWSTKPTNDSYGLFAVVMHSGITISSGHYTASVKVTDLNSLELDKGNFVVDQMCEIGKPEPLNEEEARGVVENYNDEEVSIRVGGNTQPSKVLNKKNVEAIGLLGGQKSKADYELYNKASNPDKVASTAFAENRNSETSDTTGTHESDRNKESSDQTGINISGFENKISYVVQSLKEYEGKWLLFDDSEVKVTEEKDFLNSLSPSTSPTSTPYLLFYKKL
Procedure, shortened: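 USP1/UAF1 complex (1nM) preincubated with compound 15 min at room temperature, then Ub-Rho substrate (150nM final) added. Fluorescence read kinetically at 480/540 nm, 6 reads every 60 seconds. Buffer: 50mM HEPES pH 7.8, 0.5mM EDTA, 0.1 mg/ml BSA, 1mM TCEP, 0.01% Tween-20.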

[15] = target: Rap guanine nucleotide exchange factor 3 (Homo sapiens) (UniProt O95398); assay: Confirmatory qHTS for agonist of cAMP-regulated guanine nucleotide exchange factor 3 (EPAC1) (AID 1645881); conditions: EPAC1 Rap1B BODIPY-GDP exchange fluorescence; series mostly up to 154 µM;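 also: EPAC1 catalysed release of BODIPY-GDP from Rap1B seen as fluorescence loss; 100% = effect of cAMP agonist control; nearly all actives have a fitted effect of over 75% in size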
Chain of Rap guanine nucleotide exchange factor 3 (Homo sapiens) (O95398 whole entry, looked up): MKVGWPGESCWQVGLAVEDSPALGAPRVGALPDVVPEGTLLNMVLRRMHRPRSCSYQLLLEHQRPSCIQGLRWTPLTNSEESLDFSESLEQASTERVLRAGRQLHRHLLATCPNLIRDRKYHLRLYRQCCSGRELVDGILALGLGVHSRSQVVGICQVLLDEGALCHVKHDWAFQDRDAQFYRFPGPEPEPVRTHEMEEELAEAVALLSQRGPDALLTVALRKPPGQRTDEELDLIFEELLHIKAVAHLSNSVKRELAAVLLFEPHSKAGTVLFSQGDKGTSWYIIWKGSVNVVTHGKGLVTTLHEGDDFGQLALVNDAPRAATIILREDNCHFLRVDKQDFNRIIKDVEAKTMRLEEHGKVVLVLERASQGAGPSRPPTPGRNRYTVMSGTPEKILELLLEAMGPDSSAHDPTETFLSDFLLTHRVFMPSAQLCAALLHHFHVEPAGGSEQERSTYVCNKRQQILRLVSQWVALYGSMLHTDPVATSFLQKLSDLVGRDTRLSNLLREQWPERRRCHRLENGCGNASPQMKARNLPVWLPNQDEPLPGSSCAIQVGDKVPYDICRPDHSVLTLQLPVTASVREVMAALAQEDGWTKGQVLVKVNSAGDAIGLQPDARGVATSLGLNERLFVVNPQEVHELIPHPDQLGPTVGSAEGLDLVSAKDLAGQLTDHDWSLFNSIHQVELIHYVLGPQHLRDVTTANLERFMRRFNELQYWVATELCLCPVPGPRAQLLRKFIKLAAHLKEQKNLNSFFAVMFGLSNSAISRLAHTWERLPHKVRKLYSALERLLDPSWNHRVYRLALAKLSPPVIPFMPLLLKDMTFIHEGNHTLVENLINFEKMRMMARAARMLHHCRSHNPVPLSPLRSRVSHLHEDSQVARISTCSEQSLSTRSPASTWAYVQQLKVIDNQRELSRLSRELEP

[16] = target: Cytochrome P450 3A4 (Homo sapiens) (UniProt P08684); assay: qHTS Assay for Activators of Cytochrome P450 3A4 (AID 885); conditions: recombinant CYP3A4, Luciferin-PPXE luminescence, 60 min; series mostly up to 57.1 µM; also: nearly all actives have a fitted effect of over 65% in size
Chain of Cytochrome P450 3A4 (Homo sapiens) (P08684 whole entry, looked up): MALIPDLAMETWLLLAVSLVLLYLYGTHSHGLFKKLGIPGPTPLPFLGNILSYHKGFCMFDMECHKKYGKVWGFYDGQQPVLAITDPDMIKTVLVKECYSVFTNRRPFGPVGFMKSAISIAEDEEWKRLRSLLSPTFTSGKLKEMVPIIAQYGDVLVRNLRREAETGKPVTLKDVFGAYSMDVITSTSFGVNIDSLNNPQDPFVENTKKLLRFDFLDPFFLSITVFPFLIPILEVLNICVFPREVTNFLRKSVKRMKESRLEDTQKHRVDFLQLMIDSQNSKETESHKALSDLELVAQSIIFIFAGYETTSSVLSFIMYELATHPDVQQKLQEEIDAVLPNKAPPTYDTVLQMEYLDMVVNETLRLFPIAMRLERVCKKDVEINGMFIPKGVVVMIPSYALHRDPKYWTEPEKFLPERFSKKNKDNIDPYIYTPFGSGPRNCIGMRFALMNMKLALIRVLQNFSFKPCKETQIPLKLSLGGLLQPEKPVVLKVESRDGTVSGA
Procedure, shortened: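 Human CYP3A4 dealkylates Luciferin-PPXE to luciferin, which luciferase detection converts to light. Substrate was at its KM (25uM), buffer 200mM KPO4, reaction 60 min at RT.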

[17] = target: 3',5'-cyclic-AMP phosphodiesterase 4B (Homo sapiens) (UniProt Q07343); assay: qHTS Assay for Inhibitors of PDE-IV (AID 607; active = well fitted activation curve with a large enough effect in the main read-out, with a control signal flat, not every such curve was filed as active; also: % of control where 0% means no effect); conditions: HEK293 ACTOne CNG channel cells, membrane potential fluorescence; series mostly up to 22.9 µM
Procedure, shortened: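 HEK293 ACTOne cells with CNG channel (1000/well), endogenous PDE4; membrane potential dye, compounds up to 22.9 uM final. Fluorescence Ex 535/Em 590; RO 20-1724 (100 uM final) as reference.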

[18] = target: Cytochrome P450 3A4 (Homo sapiens) (UniProt P08684); assay: qHTS Assay for Inhibitors and Substrates of Cytochrome P450 3A4 (AID 884); conditions: recombinant CYP3A4, Luciferin-PPXE luminescence; series mostly up to 57.1 µM; also: potency is read from the fitted curve at half-maximal effect; nearly all actives have a fitted effect of over 50% in size
Procedure, shortened: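 Luminescent readout of luciferin produced by CYP3A4 (20 nM) dealkylation of Luciferin-PPXE, 25 uM (its KM). NADPH-driven reaction ran 60 min at RT after 10 min compound preincubation; data scaled to 57 uM ketoconazole as 100% inhibition.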

COc1ccc(-c2nc3cnc(Nc4ccccc4)nc3n(CCC#N)c2=O)cc1
active: Potency [3] 0.501 µM | Potency [8] 70.6 µM
inactive: Potency [1] > 11.4 µM | activity change, negative = inhibition [2] -3.18% | activity, negative = inhibition [4] -4.64% | Potency [5] > 46 µM | Potency [6] | outcome [7] | Potency [9]

COc1ccccc1-c1ccc2ncnc(N(C)Cc3ccco3)c2c1
inactive: Potency [1] > 11.4 µM | activity change, negative = inhibition [2] 10.4% | activity change, negative = inhibition [10] -26.4% | activity, negative = inhibition [4] -6.49% | Potency [11] > 46 µM | Potency [5] > 46 µM | Potency [6] | Potency [14] | outcome [7] | Potency [15] | Potency [8]
active: Potency [12] 8.91 µM | Potency [13] 2.82 µM | Potency [9] 39.3 µM

Cn1cccc1C(=O)N1CCC2(CCCN(c3cccc(-c4ccccc4)c3)C2)CC1
inactive: Potency [1] > 11.4 µM | activity change, negative = inhibition [2] 7.29% | activity change, negative = inhibition [10] -13.3% | activity, negative = inhibition [4] 2.34% | Potency [5] > 46 µM | Potency [16] | outcome [7] | Potency [15] | Potency [8] | Potency [9]
active: Potency [3] 15.8 µM

Cc1c(CC(C)(C)C(=O)O)n(Cc2ccc(Cl)cc2)c2ccc(F)cc12
active: Potency [3] 12.6 µM and 15.8 µM | Potency [9] 27.8 µM
inactive: activity change, negative = inhibition [2] -22.4% [at 38 µM] | activity, negative = inhibition [4] -0.406% [at 38 µM] | Potency [5] > 46 µM | Potency [6] | Potency [17] | Potency [16] | outcome [7] | Potency [15] | Potency [8]

COc1cccc(Nc2ncc3nc(-c4cc(F)cc(F)c4)c(=O)n(C4CC4)c3n2)c1
inactive: Potency [1] > 11.4 µM | activity change, negative = inhibition [2] -13.3% | activity change, negative = inhibition [10] -29.9% | activity, negative = inhibition [4] -7.32% | Potency [11] > 9.22 µM | Potency [5] > 46 µM | Potency [6] | Potency [17] | outcome [7] | Potency [15] | Potency [8] | Potency [9]
active: Potency [3] 6.31 µM

COc1cccc(Cn2c(=O)c(-c3ccc(Cl)cc3)nc3cnc(N4CCNCC4)nc32)c1
inactive: Potency [1] > 11.4 µM | Potency [11] > 9.22 µM | Potency [5] > 46 µM | Potency [17] | Potency [16] | Potency [12] | Potency [13] | Potency [14] | outcome [7] | Potency [15]
active: Potency [9] 39.3 µM

Cn1cc(-c2nc3cnc(N4CCOCC4)nc3n(CCC#N)c2=O)c2ccccc21
inactive: Potency [1] > 11.4 µM | activity change, negative = inhibition [2] -11.7% | activity change, negative = inhibition [10] -7.6% | activity, negative = inhibition [4] -5.04% | Potency [11] > 9.22 µM | Potency [5] > 46 µM | Potency [6] | Potency [17] | Potency [16] | Potency [12] | Potency [13] | outcome [7] | Potency [9]

COc1cccc(-c2cc(NCc3ccc(OC)cc3OC)ncn2)c1
inactive: Potency [1] > 11.4 µM | activity change, negative = inhibition [10] -8.15% | activity, negative = inhibition [4] -9.18% | Potency [11] > 46 µM | Potency [5] > 46 µM | Potency [6] | Potency [17] | Potency [16] | Potency [14] | outcome [7] | Potency [15]
active: Potency [3] 2 µM | Potency [18] 2.51 µM | Potency [12] 31.6 µM

COC(=O)C1=C(C)NC(C)=C(C(=O)OCCSc2ccccc2)[C@@H]1C
active: Potency [3] 0.794 µM
inactive: Potency [11] > 46 µM | Potency [5] > 46 µM | Potency [16] | outcome [7] | Potency [15]

COc1ccc(CNc2nc(-c3ccc4c(c3)OCO4)nc3ccccc23)c(OC)c1
inactive: Potency [1] > 11.4 µM | activity change, negative = inhibition [2] 0.828% | activity, negative = inhibition [4] 2.14% | Potency [11] > 46 µM | Potency [5] > 46 µM | Potency [6] | Potency [17] | Potency [16] | Potency [12] | Potency [13] | Potency [14] | outcome [7] | Potency [15] | Potency [8] | Potency [9]
active: Potency [3] 3.98 µM | Potency [18] 1.26 µM

O=C(c1csnn1)N1CCC2(CC1)CN(c1cccc(-c3ccccc3)c1)C2
active: Potency [3] 12.6 µM
inactive: activity change, negative = inhibition [2] -15.1% | activity change, negative = inhibition [10] -11.3% | Potency [5] > 46 µM | Potency [6] | Potency [17] | Potency [16] | outcome [7] | Potency [15] | Potency [8]

COc1ccc(-n2c(=O)c(-c3ccc(Cl)cc3)nc3cnc(N(C)C)nc32)cc1
inactive: Potency [1] > 11.4 µM | Potency [11] > 9.22 µM | Potency [5] > 46 µM | Potency [6] | Potency [12] | Potency [13] | Potency [14] | outcome [7] | Potency [15] | Potency [8] | Potency [9]
active: Potency [3] 10 µM

COc1ccc(C(=O)N2CCC3(CCCN(Cc4cc(C(F)(F)F)cc(C(F)(F)F)c4)C3)CC2)cc1
inactive: Potency [1] > 11.4 µM | activity change, negative = inhibition [10] -13.8% | activity, negative = inhibition [4] -8.85% | Potency [5] > 46 µM | Potency [6] | Potency [17] | Potency [16] | outcome [7] | Potency [15] | Potency [8]
